Bioassay records deposited in PubChem BioAssay by National Center for Advancing Translational Sciences (NCATS).
An excerpt weighted towards active compounds, which were near 7.5% of everything screened.
SMN2 splice enh – SMN2 splice variant enhancement. HEK293 SMN2-luciferase splicing reporter, luminescence, 30-36 h. Potency, µM (series often up to 46.1 µM), without a hit: at the top dose activity change, positive = activation, usual class: activators. AID 1458. hit rate 2.8% among 210,000; also: % of control where 0% means no effect; nearly all actives have a fitted effect of over 55% in size
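qHTS luciferase splicing reporter: luminescence rises when SMN2 exon 7 is included in transfected HEK293 cells. Compound exposure lasted 30-36 h at 37C, with 4.5 mM final sodium butyrate as control, followed by a ONE-Glo read.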
Rab9 prom act – activates the Rab9 promoter; Huh7 Rab9 promoter-luciferase reporter, luminescence, 24 h; Potency, µM (titrated, usually from 9.22 µM), inactives show at the highest dose activation, negative = inhibition, actives largely listed as activators; hit rate 2.8% among 320,000; AID 485297; also: % of control where 0% means no effect; nearly all actives have a fitted effect of over 60% in size
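Cells were plated at 1500 per well in reduced-serum medium with 10% FBS and left 2 h. Compound in DMSO was then added for 24 h at 37 °C. Reporter signal was read by luminescence after 10 min with luciferase detection reagent.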
ELG1 genotox – inducers of genotoxicity in HEK293T ELG1-luciferase cells. hit rate 1.3% among 330,000. Potency, µM (titrated, usually from 46 µM), for inactives: at the top dose activity change, positive = activation, hits mostly activators. AID 504466. HEK293T ELG1-luciferase reporter, luminescence, 16 h; also: % of control where 0% means no effect; nearly all actives have a fitted effect of over 60% in size
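After overnight (16 hr) compound treatment at 37 °C, ELG1-luciferase HEK293T cells were lysed with ONE-Glo; luminescence quantified 30 min later at room temperature.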
KinaseGlo FLuc – blocks Kinase-Glo luciferase, a counter-screen artifact | hit rate 0.28% among 200,000 | Q27757 | Kinase-Glo luciferase, ATP luminescence, 8 min | Potency, µM (doses to about 38.3 µM), inactives show at the highest dose activity change, negative = inhibition, most hits filed as inhibitors; also: % is scaled to controls: 0 for no effect and ±100 for the full control effect; nearly all actives have a fitted effect of over 60% in size
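Light output from Kinase-Glo luciferase with luciferin and 10 uM ATP in 50 mM imidazole pH 7.2, KCl, MgCl2, Tween 20, BSA; compound pin-delivered, 8-min ambient incubation, then luminescence read.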
FLuc counter – firefly luciferase modulation, counter-screen for miR-21 project | P08659 | purified FLuc, Km substrates, luminescence inhibition | Potency, µM (highest dose often 57.5 µM), without a hit: at the top dose activity change, negative = inhibition, usual class: inhibitors | hit rate 6.9% among 360,000;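 also: plate controls were vehicle for no effect and reference inhibitor for full effect; nearly all actives have a fitted effect of over 55% in size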
Target sequence (P08659 whole entry, looked up): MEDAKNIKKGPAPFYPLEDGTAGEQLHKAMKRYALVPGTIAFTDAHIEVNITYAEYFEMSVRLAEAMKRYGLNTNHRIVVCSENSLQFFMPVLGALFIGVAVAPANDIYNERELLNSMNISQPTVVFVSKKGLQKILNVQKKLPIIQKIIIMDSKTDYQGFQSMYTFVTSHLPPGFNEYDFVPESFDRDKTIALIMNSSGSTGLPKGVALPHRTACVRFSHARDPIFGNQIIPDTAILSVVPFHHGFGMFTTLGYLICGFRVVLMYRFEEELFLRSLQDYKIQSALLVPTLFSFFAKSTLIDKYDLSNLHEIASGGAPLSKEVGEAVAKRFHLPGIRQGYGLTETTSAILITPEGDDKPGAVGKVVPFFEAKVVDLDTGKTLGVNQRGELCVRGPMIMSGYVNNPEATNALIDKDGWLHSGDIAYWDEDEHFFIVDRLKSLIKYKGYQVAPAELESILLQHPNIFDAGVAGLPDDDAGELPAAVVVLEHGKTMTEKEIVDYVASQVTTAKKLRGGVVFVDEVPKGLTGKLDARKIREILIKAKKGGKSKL
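Purified P. pyralis luciferase, 10 nM final, with Km-level 10 uM D-luciferin and 10 uM ATP in 50 mM Tris acetate pH 7.5, 10 mM Mg acetate, 0.01% Tween-20, 0.05% BSA; 6-point qHTS titration about 60 µM downward; luminescence read.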
NPC1 prom act – activates the NPC1 promoter; Huh7 NPC1 promoter luciferase reporter, 24 h; Potency, µM (highest dose often 9.22 µM), for inactives: top-dose activation, usual class: activators; hit rate 2.4% among 320,000; also: % of control where 0% means no effect; nearly all actives have a fitted effect of over 60% in size
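Luminescence from an NPC1 promoter-driven luciferase reporter in stably transfected Huh7 cells was measured after 24 h compound treatment at 37 °C, followed by 10 min ambient incubation with luciferase detection reagent.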
Numbers without * were called inactive; ? = inconclusive; · = no result shown; [ ] = dose if it differs, or a comment. Calls follow the shape of the dose curve; as a rule, active = well fitted curve in the direction sought with a large enough effect; inconclusive = small, poorly fitted or top-dose-only effect, or another doubt; inactive = no such curve, though single readings can be large; an effect the other way counts as inactive or inconclusive. Potency is read from the fitted curve at half-maximal effect.

SMILES | SMN2 splice enh | Rab9 prom act | ELG1 genotox | KinaseGlo FLuc | FLuc counter | NPC1 prom act
O/N=C/c1cc(Br)ccc1OCc1cccc(F)c1 | -17% | 3% | -1% | 0% | ? | 3%
O=C(NCc1ccccc1Cl)C1CCCN(c2nc3ccsc3c(=O)s2)C1 (stereo not given) | -2% | -7% | 9% | -5% | -2% | -4%
Cc1cc(C)c2nc(Nc3nc(-c4ccccc4)cc(=O)[nH]3)nc(C)c2c1 | · | 1% | 4% | · | 1.7µM* | 9%
COc1ccc(Cn2c(C3CC3)nc3ccc(NC(C)=O)cc3c2=O)cc1 | 11µM* | 1.6µM* | ? | -24% | 11µM* | 2.2µM*
COc1cccc(CSc2nc3ccncc3[nH]2)c1 | · | 2.8µM* | -18% | · | 13µM* | 1.6µM*
Cc1ccc(N/C=C/c2onc(C)c2[N+](=O)[O-])cc1 | · | 0.63µM* | 1.3µM* | · | 0.6µM* | 2.5µM*
O=C(Nc1cccc(S(=O)(=O)Nc2ccc(Cl)cc2)c1)c1ccc(Cl)nc1 | · | -23% | 0% | · | 3% | -21%
COc1cccc(-n2cc(C(=O)Oc3ccc(F)cc3)c3ccccc3c2=O)c1 | · | · | · | · | -3% | ·
O=[N+]([O-])c1ccc(C2Oc3ccccc3C3CC(c4ccccc4)=NN32)s1 (stereo not given) | 25µM* | 20% | ? | 3% | 9.5µM* | -2%
COc1ccc(-n2nc(C(=O)NCC(=O)N3CCN(c4ccccn4)CC3)c3ccccc3c2=O)cc1Cl | ? | ? | -14% | 3% | 3µM* | 22%
CC1=NN(c2ccccc2)C(=O)/C1=C/c1ccc(Cl)cc1 | · | 0% | -6% | · | ? | 0%
CC(=O)Nc1c(O)nc(SCC(=O)Nc2ccc(C(C)=O)cc2)[nH]c1=O | ? | ? | 9.2µM* | 0% | ? | ?
Cc1ccc(C)c(NC(=O)CSc2nnc(-c3ccccc3)n2N)c1 | -13% | -9% | -6% | -2% | 2% | 1%
C#CCOCCOCCOCCNc1nc(N2CCN(C(=O)C(Cc3cc4ccccc4[nH]3)n3cc(C(N)Cc4ccc(O)cc4)nn3)CC2)nc(N2CCN(C(=O)C(Cc3cc4ccccc4[nH]3)n3cc(C(N)Cc4ccc(O)cc4)nn3)CC2)n1 (stereo not given) | · | -2% | 8% | · | 2% | -3%
CCSc1nnc(Nc2ccc(C)cc2)s1 | ? | 2.8µM* | ? | 1% | 9.5µM* | 3.5µM*
COc1ccccc1NC(=O)C(=O)c1cn(CC(=O)N2CCOCC2)c2ccccc12 | · | ? | ? | · | 4.8µM* | ?
CCOC(=O)C1(Cc2ccc(OC)cc2)CCN(C(=O)c2cc3ccccc3[nH]2)CC1 | 19% | 2% | 2% | -2% | 15µM* | 2%
Cc1ccccc1-c1nnc(SCC#N)o1 | · | 0% | 0% | -4% | -13% | 0%
CCc1ccc(S(=O)(=O)c2nnn(-c3ccc(F)cc3)c2N)cc1 | -37% | · | · | · | 2% | ·
COCCNC(=O)Cn1c(-c2cccs2)cc2cc(Cl)ccc21 | · | · | · | · | -5% | ·
CCOC(=O)c1[nH]c(C)c(C(=O)NCc2cccc(OC)c2)c1C | · | · | · | · | -6% | ·
COc1ccc2oc(C(=O)NCC3CCCO3)c(C)c2c1 (stereo not given) | · | 4µM* | ? | · | 13µM* | ?
O=C(Nc1cccnc1)c1cc2cc(Br)ccc2o1 | · | ? | 5.2µM* | · | 1.2µM* | 2.5µM*
Cc1cc(C)c(C(=O)C(C)OC(=O)c2ccccn2)cc1C (stereo not given) | · | 9% | -2% | · | 5% | 2%
Cc1ccccc1CN1CCN(c2nc3ccccc3s2)CC1 | · | 1.4µM* | 21µM* | · | 4.8µM* | 1.6µM*
SMILES | SMN2 splice enh | Rab9 prom act | ELG1 genotox | KinaseGlo FLuc | FLuc counter | NPC1 prom act
O=C(CSc1nnc2ccccn12)Nc1ncc(Cl)cc1Cl | ? | ? | 18µM* | -2% | ? | 20%
COc1ccc(NC(=S)/N=C(\N)Nc2nc(C)c3ccccc3n2)cc1 | · | -6% | -10% | · | 9.5µM* | 2%
Cc1ccc(/C=N/c2sc(Cc3ccccc3)c(C)c2C(N)=O)o1 | 22% | 2% | 0% | -3% | -6% | 0%
CCCNC(=S)Nc1ccc(Br)cc1 | 24% | 10% | 1% | 1% | ? | 3%
O=C(Nc1ccc2c(c1)OCO2)c1ccccc1 | · | 1.1µM* | ? | · | 9.5µM* | 1.8µM*
COC(=O)C(C)N1C(=O)S/C(=C/c2cc(C)n(-c3ccccn3)c2C)C1=O (stereo not given) | -42% | 0.89µM* | 2.6µM* | 2% | 3µM* | 1.6µM*
